Results taken from PubChem BioAssay AID1159580 (chemical genetic matrix, 2015).
Where “and” joins values, the source holds several entries; their conditions need not be identical. Equal entries are not always repeated. Out of some 5,500 compounds screened, about 2,000 (36%) were called active. About 18% were inconclusive and are not listed. Cut-off read from the data, not from the text of the source: active = normalized growth mostly below about 0.91 (no sharp cut-off); inconclusive = no clear call, values can overlap the other calls; inactive = mostly above about 0.92. Some of the results follow.

Test: chemical genetic growth profiling, strain panel (AID 1159580);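 note: tested at 20 µM; growth read once vehicle control cultures reached saturation at 30 °C; 1 = growth at the plate median or of vehicle wells; lower values mean less growth of the strain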
Settings: growth OD
[1] = S. cerevisiae deletion strains, locus YDL101C, strain DUN1, active compounds read low
[2] = S. cerevisiae deletion strains, locus YGR052W, strain FMP48, active compounds read low
[3] = S. cerevisiae deletion strains, locus YHR030C, strain SLT2, active compounds read low
[4] = S. cerevisiae deletion strains, locus YHR079C, strain IRE1, active compounds read low
[5] = S. cerevisiae deletion strains, locus YHR082C, strain KSP1, active compounds read low
[6] = S. cerevisiae deletion strains, locus YJL095W, strain BCK1, active compounds read low
[7] = S. cerevisiae deletion strains, locus YJR066W, strain TOR1, active compounds read low
[8] = S. cerevisiae deletion strains, locus YKL203C, strain TOR2, active compounds read low
[9] = S. cerevisiae deletion strains, locus YLR113W, strain HOG1, active compounds read low
[10] = S. cerevisiae deletion strains, locus YNL183C, strain NPR1, active compounds read low
[11] = S. cerevisiae deletion strains, locus YNL207W, strain RIO2, active compounds read low
[12] = S. cerevisiae deletion strains, locus YOR119C, strain RIO1, active compounds read low
[13] = S. cerevisiae deletion strains, locus YOR231W, strain MKK1, active compounds read low
[14] = S. cerevisiae deletion strains, locus YPL256C, strain CLN2, active compounds read low

Measured: normalized growth

CSc1ccc(/C=C/[N+](=O)[O-])cc1
active: S. cerevisiae deletion strains, locus YAL013W, strain DEP1, active compounds read low 0.0558 | S. cerevisiae deletion strains, locus YBR229C, strain ROT2, active compounds read low 0.0536 | S. cerevisiae deletion strains, locus YCL061C, strain MRC1, active compounds read low 0.0551 | [1] 0.0652 | S. cerevisiae deletion strains, locus YDL134C, strain PPH21, active compounds read low 0.0471 | S. cerevisiae deletion strains, locus YDR150W, strain NUM1, active compounds read low 0.582 | S. cerevisiae deletion strains, locus YEL061C, strain CIN8, active compounds read low 0.0542 | [2] 0.131 | S. cerevisiae deletion strains, locus YGR078C, strain PAC10, active compounds read low 0.0514 | [3] 0.0754 and 0.122 | [4] 0.176 | [5] 0.118 | S. cerevisiae deletion strains, locus YHR087W, strain rtc3, active compounds read low 0.0549 | [6] 0.126 | S. cerevisiae deletion strains, locus YJR043C, strain POL32, active compounds read low 0.0504 | [7] 0.114 | S. cerevisiae deletion strains, locus YJR075W, strain HOC1, active compounds read low 0.0722 | S. cerevisiae deletion strains, locus YKL171W, strain NNK1, active compounds read low 0.104 | S. cerevisiae deletion strains, locus YKL190W, strain CNB1, active compounds read low 0.0461 | [8] 0.107 | S. cerevisiae deletion strains, locus YLR039C, strain RIC1, active compounds read low 0.0613 | S. cerevisiae deletion strains, locus YLR058C, strain SHM2 (second series), active compounds read low 0.0502 | S. cerevisiae deletion strains, locus YLR085C, strain ARP6, active compounds read low 0.0653 | [9] 0.179 | S. cerevisiae deletion strains, locus YLR262C, strain YPT6, active compounds read low 0.0583 | S. cerevisiae deletion strains, locus YML094W, strain GIM5, active compounds read low 0.0645 | S. cerevisiae deletion strains, locus YMR219W, strain ESC1, active compounds read low 0.0483 | S. cerevisiae deletion strains, locus YMR263W, strain SAP30, active compounds read low 0.0556 | S. cerevisiae deletion strains, locus YNL153C, strain GIM3, active compounds read low 0.0516 | [10] 0.138 | [11] 0.0972 | S. cerevisiae deletion strains, locus YNL298W, strain CLA4 (second series), active compounds read low 0.0614 | S. cerevisiae deletion strains, locus YNL322C, strain KRE1, active compounds read low 0.0528 | S. cerevisiae deletion strains, locus YNR030W, strain Alg12, active compounds read low 0.0591 | S. cerevisiae deletion strains, locus YOL006C, strain TOP1, active compounds read low 0.068 | [12] 0.119 | [13] 0.133 | S. cerevisiae deletion strains, locus YPL055C, strain LGE1, active compounds read low 0.0721 | S. cerevisiae deletion strains, locus YPL241C, strain CIN2, active compounds read low 0.0816 | [14] 0.17 | S. cerevisiae deletion strains, locus YPR135W, strain CTF4, active compounds read low 0.202 | S. cerevisiae strains, strain wild type, active compounds read low 0.0455

C=CCOc1ccc(/C=C/[N+](=O)[O-])cc1
active: S. cerevisiae deletion strains, locus YAR019C, strain CDC15, active compounds read low 0.0985 | S. cerevisiae deletion strains, locus YBL105C, strain PKC1, active compounds read low 0.0881 | S. cerevisiae deletion strains, locus YBR135W, strain CKS1, active compounds read low 0.0822 | S. cerevisiae deletion strains, locus YBR136W, strain MEC1, active compounds read low 0.095 | S. cerevisiae deletion strains, locus YBR160W, strain CDC28, active compounds read low 0.0851 | S. cerevisiae deletion strains, locus YDL017W, strain CDC7, active compounds read low 0.0853 | S. cerevisiae deletion strains, locus YDL028C, strain MPS1, active compounds read low 0.0971 | [1] 0.108 | S. cerevisiae deletion strains, locus YDL108W, strain KIN28, active compounds read low 0.1 | S. cerevisiae deletion strains, locus YDL132W, strain cdc53, active compounds read low 0.0933 | S. cerevisiae deletion strains, locus YDL214C, strain PRR2, active compounds read low 0.0888 | S. cerevisiae deletion strains, locus YDR052C, strain DBF4, active compounds read low 0.0837 | S. cerevisiae deletion strains, locus YDR054C, strain cdc34, active compounds read low 0.0953 | S. cerevisiae deletion strains, locus YDR477W, strain SNF1, active compounds read low 0.104 | S. cerevisiae deletion strains, locus YER123W, strain YCK3, active compounds read low 0.105 | S. cerevisiae deletion strains, locus YER133W, strain GLC7, active compounds read low 0.096 | S. cerevisiae deletion strains, locus YFL009W, strain cdc4, active compounds read low 0.0895 | S. cerevisiae deletion strains, locus YFL029C, strain CAK1, active compounds read low 0.094 | S. cerevisiae deletion strains, locus YFR003C, strain YPI1, active compounds read low 0.0875 | S. cerevisiae deletion strains, locus YFR019W, strain FAB1, active compounds read low 0.0967 | S. cerevisiae deletion strains, locus YFR028C, strain CDC14, active compounds read low 0.0822 | S. cerevisiae deletion strains, locus YGR040W, strain KSS1, active compounds read low 0.0972 | [2] 0.116 | S. cerevisiae deletion strains, locus YGR092W, strain DBF2, active compounds read low 0.106 | [3] 0.12 | [4] 0.118 | [5] 0.124 | S. cerevisiae deletion strains, locus YHR205W, strain SCH9, active compounds read low 0.00436 | S. cerevisiae deletion strains, locus YIL147C, strain SLN1, active compounds read low 0.116 | [6] 0.124 | S. cerevisiae deletion strains, locus YJL128C, strain PBS2, active compounds read low 0.154 | S. cerevisiae deletion strains, locus YJL157C, strain FAR1, active compounds read low 0.0842 | S. cerevisiae deletion strains, locus YJR016C, strain ILV3, active compounds read low 0.0828 | S. cerevisiae deletion strains, locus YJR066W, strain TOR1 (second series), active compounds read low 0.0922 | [7] 0.118 | S. cerevisiae deletion strains, locus YKL048C, strain ELM1, active compounds read low 0.107 | S. cerevisiae deletion strains, locus YKL067W, strain YNK1, active compounds read low 0.0924 | S. cerevisiae deletion strains, locus YKL101W, strain HSL1, active compounds read low 0.0997 | S. cerevisiae deletion strains, locus YKL193C, strain SDS22, active compounds read low 0.0826 | [8] 0.104 | [9] 0.147 | S. cerevisiae deletion strains, locus YLR133W, strain CKI1, active compounds read low 0.102 | S. cerevisiae deletion strains, locus YLR403W, strain SFP1, active compounds read low -0.00907 | S. cerevisiae deletion strains, locus YML070W, strain DAK1, active compounds read low 0.0908 | S. cerevisiae deletion strains, locus YMR001C, strain CDC5, active compounds read low 0.0861 | S. cerevisiae deletion strains, locus YMR205C, strain PFK2 (second series), active compounds read low 0.095 | S. cerevisiae deletion strains, locus YMR277W, strain FCP1, active compounds read low 0.0876 | S. cerevisiae deletion strains, locus YNL006W, strain LST8, active compounds read low 0.0846 | S. cerevisiae deletion strains, locus YNL020C, strain ARK1, active compounds read low 0.0937 | S. cerevisiae deletion strains, locus YNL161W, strain CBK1, active compounds read low 0.0814 | [10] 0.127 | [11] 0.0904 | S. cerevisiae deletion strains, locus YNL222W, strain SSU72, active compounds read low 0.0824 | S. cerevisiae deletion strains, locus YNL307C, strain MCK1 (second series), active compounds read low 0.102 | S. cerevisiae deletion strains, locus YOL078W, strain AVO1, active compounds read low 0.083 | S. cerevisiae deletion strains, locus YOL136C, strain PFK27, active compounds read low 0.0949 | S. cerevisiae deletion strains, locus YOR061W, strain CKA2, active compounds read low 0.0943 | [12] 0.112 | [13] 0.109 | S. cerevisiae deletion strains, locus YOR329C, strain SCD5, active compounds read low 0.0843 | S. cerevisiae deletion strains, locus YPL031C, strain PHO85, active compounds read low 0.102 | S. cerevisiae deletion strains, locus YPL153C, strain RAD53, active compounds read low 0.0983 | S. cerevisiae deletion strains, locus YPL204W, strain HRR25, active compounds read low 0.0984 | S. cerevisiae deletion strains, locus YPL209C, strain IPL1, active compounds read low 0.0828 | [14] 0.134 | S. cerevisiae deletion strains, locus YPR025C, strain CCL1, active compounds read low 0.0851 | S. cerevisiae deletion strains, locus YPR106W, strain ISR1, active compounds read low 0.0928 | S. cerevisiae deletion strains, locus YPR111W, strain DBF20, active compounds read low 0.154 | S. cerevisiae deletion strains, strain NNK1, active compounds read low 0.1 | S. cerevisiae deletion strains, strain TSCII, active compounds read low 0.0928
